High-throughput results as filed in PubChem.
An excerpt weighted towards active compounds, which were near 3.2% of everything screened.
Cardio protect = cardioprotection against H2O2-induced cell death, primary screen, uHTS, H9c2 cells, ATPLite luminescence; H9c2 cardiomyocytes, H2O2 injury protection, 2 h; hit rate 0.63% among 360,000; protection from H2O2 cell death, % at 20 µM;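 active means compounds giving at least 50% protection of heart cells from peroxide-induced death in the single-dose screen, raw or plate-pattern-corrected value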;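 further: 0% = DMSO wells with peroxide and 100% = DMSO wells without peroxide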
FAS TE block = FAS thioesterase domain inhibitors, primary screen, biochemical, fluorescence intensity, uHTS. Fatty acid synthase (Homo sapiens), P49327. recombinant FAS-TE, OMFH fluorogenic substrate, fluorescence endpoint. inhibition, % at 15 µM. hit rate 0.67% among 360,000. AID 602261, 2012;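 active means compounds whose normalised, plate-corrected inhibition of enzyme fluorescence in the single-dose primary screen is 50% or more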;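 further: 0% = DMSO with enzyme and 100% = substrate without enzyme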
CRFBP-R2 block = antagonists of CRF-BP/CRF-R2 complex, primary screen, cell-based, HEK293, calcium dye fluorescence, uHTS; CRF-induced calcium fluorescence; inhibition, % at 11.8 µM; hit rate 0.59% among 350,000; AID 588475, 2011;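 active means inhibition of the ligand-induced calcium signal above about 50% at the single tested concentration, limit read from the data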
aDG glyco up = activators of alpha-DG glycosylation, primary screen, uHTS, Pro5-aDG cells, AlphaScreen. activation, % at 10 µM. alpha-DG glycosylation AlphaScreen (IIH6); 0% Pro5, 100% B10-LARGE cell signal. hit rate 0.22% among 360,000. AID 624168, 2012;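 active means activation of at least 8% versus controls, or a plate z-score of at least 8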;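 further: Pro5 are CHO cells carrying HIG-tagged alpha-DG that lacks glycosylation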
CRFBP-R2 agonist = agonists of CRF-BP/CRF-R2 complex, primary screen, cell-based, HEK293, calcium dye fluorescence, uHTS; CRF-binding protein / CRF receptor 2 complex (human); calcium dye fluorescence (FLIPR); percent of saturating CRF peptide response; activation, % at 13.2 µM; hit rate 0.46% among 350,000; AID 588473, 2011;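 active means activation of at least 50%, plus an integration ratio under a set limit after plate pattern correction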;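 further: plate controls were neutral control wells without compound for no effect and CRF at EC100 for full effect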
PfGluPho inh = PfG6PD enzyme inhibitors, primary screen, biochemical, fluorescence intensity, uHTS; glucose-6-phosphate dehydrogenase-6-phosphogluconolactonase (Plasmodium falciparum 3D7); PfGluPho enzyme, NADPH resazurin-diaphorase fluorescence; inhibition, % at 20 µM; hit rate 0.78% among 350,000; AID 504690, 2011;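 active means inhibition reaching at least a set limit at 20 µM in the primary screen, cut at about 59% in these data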;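 further: 0% = DMSO wells with substrate and 100% = DMSO wells lacking glucose-6-phosphate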
Numbers without * were called inactive; . = no result shown.

SMILES	Cardio protect	FAS TE block	CRFBP-R2 block	aDG glyco up	CRFBP-R2 agonist	PfGluPho inh
CN(C)c1ccc(N=Cc2nc(-c3ccccc3)oc2O)cc1	4	-92	-172	0	161*	31
COc1ccc(-c2oc3ccc(-c4cc(OC)c(OC)c(OC)c4)cc3c2-c2ccc(OC)cc2)cc1	.	.	6	.	-1	-2
N#Cc1ccccc1OCC(=O)Nc1ccccc1C(=O)NC1CC1	3	-4	-1	0	-2	9
CC(OC(=O)/C=C/c1ccco1)C(=O)Nc1cccc([N+](=O)[O-])c1 (stereo unspecified)	-14	38	4	1	1	25
CCOC(=O)c1cc(C#N)c(SCC(=O)c2cc(C#N)c(SC)nc2C)[nH]c1=O	76*	3	-3	0	6	22
Cc1ccc(C(=O)NCCC(=O)N2CCOCC2)cc1	-2	-6	13	0	-1	20
CN(C)CCCNC(=O)c1ccccc1Oc1ccccc1	5	-5	59*	0	2	9
Nc1ccc(C(=O)N/N=C\c2cc(N=Nc3cccc4ccccc34)ccc2O)cc1	49	14	59*	0	0	-25
C[C@@H]1C(c2cccc(Cl)c2)=NN(c2ccc(Br)cc2)[C@H]1C(=O)N1CCOC1=O	2	56*	-7	0	-1	29
Cc1cc(C)cc(NC(=O)CN2CCN(CCN=CC3=C(O)CC(c4ccc(Cl)cc4)CC3=O)CC2)c1 (stereo unspecified)	-3	-6	-17	0	-2	-10
NC(=S)N/N=C/c1c(O)ccc2ccccc12	57*	-5	0	1	-5	-21
COC(=O)C1=C(C)NC(C)=C(C(=O)OC)C1c1ccccc1[N+](=O)[O-]	37	2	-7	0	-2	75*
Cc1cc(SCC(=O)c2ccc(O)c(O)c2)n2nc(C)c(-c3ccccc3)c2n1	71*	13	-8	0	0	-26
COc1ccc(C(C(=O)NC2CCCC2)N(C(=O)c2snc(C(N)=O)c2N)c2cccc(O)c2)cc1 (stereo unspecified)	52*	3	-2	0	-1	2
O=C(O)c1cccc(-c2ccc(/C=N/NC(=O)c3cccnc3)o2)c1	4	-8	4	0	-2	-1
COc1ccc2c(c1)n([O-])c1c([n+]2=O)CCC1	.	.	-3	.	0	26
Cc1ccc(C=NNc2nc3c([nH]2)c(=O)n(C)c(=O)n3C)cc1	70*	-9	-13	-1	-2	11
N#C/C(C(=O)NCCc1ccccc1)=C1/N=C(NC(=O)c2cccs2)c2ccccc21	2	30	-56	0	1	-20
Cc1ccc(NC(=O)COC(=O)CN2C(=O)NC3(CCCC3)C2=O)cc1S(=O)(=O)N(C)C	2	-3	61*	0	2	-12
CCn1c(CCNC(=O)c2ccc(C)cc2)nnc1SCc1ccc(Cl)c(Cl)c1	-3	11	0	1	-1	10
O=C(Nc1cc(-c2ccccc2)sc1C(=O)O)c1cccc(F)c1	-5	6	73*	0	-1	-19
CC(Oc1ccccc1)C(=O)Nc1nc(-c2ccccn2)cs1 (stereo unspecified)	52*	-1	-8	1	-1	-4
COc1ccccc1-c1nnc(Sc2nc([N+](=O)[O-])nn2C)o1	7	3	-11	1	1	21
Cc1ccc(NC(=O)C(C)N=C2NS(=O)(=O)c3ccccc32)cc1 (stereo unspecified)	-3	-5	14	0	2	4
Cc1ccc(CNCc2cc3c(C(C)(C)C)nn(-c4ccccc4)c3[nH]c2=O)cc1	58*	-7	-34	0	0	-16
